# Screening data: PubChem BioAssay, National Center for Advancing Translational Sciences (NCATS)
# DRD3 agonist: qHTS of D3 Dopamine Receptor Agonist: qHTS; D(3) dopamine receptor (Homo sapiens), P35462; D3R DiscoveRx beta-arrestin cells, luminescence, 90 min; max activation, %; 410,000 compounds, 0.58% hits; AID 652048, 2013; in the data active means max activation above about 30%
#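 Agonist-mode cell screen: cells plated at 1500/well and incubated overnight at 37 °C, then exposed to library compounds for 90 min at 37 °C. Detection reagent was added for 30–60 min at room temperature, and luminescence was read.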
# TRPML1 ag: qHTS for Agonists of the Human Mucolipin Transient Receptor Potential 1 (TRPML1) | TRPML1-expressing cells, Ca2+ dye fluorescence, FDSS | activation, % (no concentration beside the values) | 410,000 compounds, 0.12% hits | AID 624414, 2012; in the data active means activation above about 50%; inconclusive means mostly about 30% to 49%
# Target sequence (Q9GZU1 whole entry, looked up): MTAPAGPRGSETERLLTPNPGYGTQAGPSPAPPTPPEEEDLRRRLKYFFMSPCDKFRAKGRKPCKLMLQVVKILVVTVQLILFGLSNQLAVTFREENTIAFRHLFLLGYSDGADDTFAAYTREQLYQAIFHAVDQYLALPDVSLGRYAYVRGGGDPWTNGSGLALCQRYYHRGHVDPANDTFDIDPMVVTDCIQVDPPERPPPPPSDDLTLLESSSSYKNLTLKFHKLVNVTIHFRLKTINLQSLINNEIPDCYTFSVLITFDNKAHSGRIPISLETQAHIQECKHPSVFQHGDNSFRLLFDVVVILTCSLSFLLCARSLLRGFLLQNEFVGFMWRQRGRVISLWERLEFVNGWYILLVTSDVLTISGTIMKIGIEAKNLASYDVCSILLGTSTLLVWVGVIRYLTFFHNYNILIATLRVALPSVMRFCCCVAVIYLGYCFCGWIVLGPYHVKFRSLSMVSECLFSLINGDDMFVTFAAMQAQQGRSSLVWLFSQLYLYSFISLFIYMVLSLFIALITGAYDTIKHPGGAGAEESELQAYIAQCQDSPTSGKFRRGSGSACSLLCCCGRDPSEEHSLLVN
#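 Agonist activity was taken from a 110 s kinetic Ca2+ dye read on the FDSS after pinning compounds onto TRPML1-DL cells. The cells were seeded at 1,500/well with Tet inducer, incubated about 16 h, then dye-loaded at room temperature.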
# DRD3 antagonist: qHTS of D3 Dopamine Receptor Antagonist: qHTS | D(3) dopamine receptor (Homo sapiens), P35462 | D3R cells, DiscoveRx beta-arrestin luminescence, antagonist mode; active compounds read low | max response, negative = inhibition, % | 360,000 compounds, 2.5% hits; in the data active means max response below about -50%; inconclusive means no clear call, values can overlap the other calls
#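 Cells plated overnight at 1500 cells/well, then exposed to library compounds with dopamine controls for 90 minutes at 37 degrees C. DiscoveRx reagent added for 30–60 minutes at room temperature; luminescence read, quantitative HTS format.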
# TRPML1 blocker: qHTS for Inhibitors of the Human Mucolipin Transient Receptor Potential 1 (TRPML1); TRPML1-inducible cells, Ca2+ dye fluorescence, FDSS; active compounds read low; inhibition of EC80 agonist-evoked calcium signal; 390,000 compounds, 0.02% hits; activity change, negative = inhibition, % (test concentration not listed); AID 624415, 2012; Mucolipin-1 (Homo sapiens), Q9GZU1; in the data active means activity change below about -50%; inconclusive means between about -30% and that limit;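 further: stimulus is agonist 54-4 at its EC80 concentration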
#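 Tet-induced TRPML1-DL cells loaded with Ca8 no-wash calcium dye were read kinetically on FDSS. Compound addition was followed by EC80 agonist 54-4 (4 uM final); inhibition was read over 110 s.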
# Hits are given with their value; i = inactive; ? = inconclusive; nt = not tested or not shown; ! = repeats disagree. This is a sample that favours compounds with a hit; in the whole collection about 2.9% have one here.
SMILES,DRD3 agonist,TRPML1 ag,DRD3 antagonist,TRPML1 blocker
Cc1c(CCC(=O)NCc2ccc(F)cc2)c(=O)oc2cc(O)ccc12,i,i,nt,i
C(=N\Nc1nc(Nc2ccccc2)nc(N2CCOCC2)n1)/c1c[nH]c2ccccc12,i,i,-62,i
CC1CCc2onc(C(=O)N3CCN(c4ccc(F)cc4)CC3)c2C1 (configuration not stated),i,i,nt,i
CS(=O)(=O)N1CCN(CC2CC3C=CC2C3)CC1 (configuration not stated),i,i,i,i
COCCCNc1nc2ccccc2nc1NS(=O)(=O)c1cccs1,i,i,-64,i
Cc1ccccc1-c1noc(-c2ccc(NCc3ccco3)c([N+](=O)[O-])c2)n1,i,i,nt,i
COCCN1C(=O)/C(=C/c2ccc(N3CCCC3)cc2)SC1=S,i,59.5,i,i
Cc1ccc(N2CCN(CC(O)COc3ccccc3)CC2)cc1 (configuration not stated),i,i,-54,i
CCOc1ccccc1CNC(=O)c1ccc(Cn2c(SCc3ccccc3)nc3cccnc32)cc1,i,i,nt,i
CC(=O)N1CCc2cc(CNS(=O)(=O)c3ccc(Cl)s3)ccc21,i,i,nt,i
CSCCC(c1nnnn1C1CCCCC1)N1CCN(C/C=C/c2ccccc2)CC1 (configuration not stated),i,i,-89,nt
CCN1CCN(C(c2ccccc2)c2nnnn2Cc2ccc(OC)cc2)CC1 (configuration not stated),i,i,i,i
O=C(NCCCN1CCN(c2ccccc2F)CC1)Nc1ccccc1[N+](=O)[O-],i,nt,-89,nt
CC(=O)Oc1ccc([C@@H]2COc3c(ccc4c3C=CC(C)(C)O4)C2)c(OC(C)=O)c1,37.8,nt,i,nt
COc1ccc(CCC(=O)NC2CC(=O)N(c3ccccc3)C2)cc1 (configuration not stated),i,i,nt,i
Cc1nnc(Nc2ccc3c(c2)OCO3)c2ccccc12,i,i,-63,i
Cn1nc(C(F)(F)F)cc1C(=O)NC1CCCCCC1,40,i,i,i
Cc1ccc(-c2nc3cnccn3c2Nc2ccc(C(C)C)cc2)o1,nt,i,nt,nt
COc1cc(S(=O)(=O)N2CCOCC2)ccc1NC(=O)COC(=O)CC12CC3CC(CC(C3)C1)C2,i,i,-52.7,i
Nc1cccc(P(=O)(c2ccccc2)c2ccccc2)c1,i,i,i,i
O=C1c2ccccc2[C@@H]2C[C@@H](O)[C@H](Nc3cccc4ccccc34)CCN12,i,i,-56,i
Cc1ccc(Cn2ccn(Cc3ccc(C)cc3)c(=O)c2=O)cc1,i,i,nt,i
CCOC(=O)c1sc2ccccc2c1S(=O)(=O)Nc1ccc(CC)cc1,i,i,nt,i
O=C(O)CCN1CCc2ccccc21,i,i,i,i
Cn1c(=O)cc(SCC(=O)NCCc2ccc(Cl)cc2)c2cc(Cl)ccc21,i,i,nt,i
SMILES,DRD3 agonist,TRPML1 ag,DRD3 antagonist,TRPML1 blocker
COc1ccc(Cl)cc1NS(=O)(=O)c1cccc(C(=O)NCC(c2ccco2)N2CCCC2)c1 (configuration not stated),i,i,i,i
Cc1ccc2nc(NC(=O)c3ccc(OCC4CCCO4)cc3)sc2c1 (configuration not stated),49,i,i,i
COc1ccc(CCNC(=O)c2ccc3c(c2)CCN3S(=O)(=O)c2ccc(C)cc2)cc1OC,i,i,nt,i
COC(=O)C1=C(C)NC(C)=C(C(=O)OC)C1c1ccccc1[N+](=O)[O-],i,i,-105.3,i
CCOC(=O)C1(Cc2ccccc2C(F)(F)F)CCN(CC2CC2)CC1,i,i,i,i
O=C(Nc1ccc(N2CCOCC2)c(Cl)c1)c1ccc(F)cc1,i,i,i,i
CCC(Nc1ccc(-c2nc(-c3ccco3)no2)cc1[N+](=O)[O-])c1ccccc1 (configuration not stated),i,i,nt,i
O=C1c2ccccc2-c2onc3ccc(NCCCn4ccnc4)c1c23,i,75,?,i
CCOC(=O)C1(Cc2ccccc2C(F)(F)F)CCN(C(C)CSC)CC1 (configuration not stated),i,i,-53.8,i
OC(COc1ccccc1)CN1CCOCC1 (configuration not stated),i,i,i,i
Cc1ccc(-c2nc(CN3CCCCC3)cc(CN3CCCCC3)c2O)cc1,i,i,-55,i
COc1ccccc1CNC(=O)C1CCN(S(=O)(=O)c2ccc3c(c2)CCCN3C(C)=O)CC1,i,i,nt,i
Cn1c(=O)c2c(nc(NCc3ccccc3)n2Cc2ccc(Cl)c(Cl)c2)n(C)c1=O,i,i,nt,i
N#C/C(=C\c1ccc(-c2ccccc2)o1)C(=O)Nn1cnnc1,i,i,-69,i
CN[C@@H]1[C@@H](O)[C@@H](O[C@@H]2[C@@H](O)[C@H](O[C@H]3O[C@H](CN)[C@@H](O)[C@H](O)[C@H]3O)[C@@H](N)C[C@H]2NC(=O)C(O)CN)OC[C@]1(C)O (some centres not stated),i,nt,nt,nt
COCCOCC(O)CN1CCN(c2ccc(C)cc2)CC1 (configuration not stated),i,i,-62,i
CC(C)(C)c1nn(-c2ccccc2)c2[nH]c(=O)c(CNc3ccc4c(c3)OCCO4)cc12,i,i,-74.7,i
CC1CCN(C2=NC(=O)/C(=C/c3cccc(O)c3)S2)CC1,i,i,-85,i
COc1ccc(CCN(C)c2ccc(C(N)=O)cc2[N+](=O)[O-])cc1OC,i,i,i,i
C[C@@H](O)[C@H]1C(=O)N2C(C(=O)[O-])=C(SC3Cn4cnc[n+]4C3)[C@H](C)[C@H]12 (some centres not stated),i,nt,nt,nt
CCc1nn(CC(=O)N(CC)Cc2ccccc2)c(=O)c2cc3occc3n12,i,i,nt,i
N#C/C(=C\c1ccc(-c2cccc(Cl)c2)o1)C(=O)Nc1cccc2cccnc12,i,i,-51,i
Cc1ccc(-n2c(SCC(=O)Nc3cccc(S(N)(=O)=O)c3)nc3ccccc32)cc1,44,i,i,?
Cc1ccccc1Nc1c(-c2ccccn2)nc2ccccn12,i,i,?,i
COc1ccc(-c2cc(C(=O)NCCc3ccccc3)c3c(-c4ccccc4)[nH]nc3n2)cc1OC,i,i,nt,i
N#CC1=C(N)C(C#N)(C#N)C(c2ccncc2)C2CN(C(=O)OCc3ccccc3)CC=C12 (configuration not stated),i,i,-63.2,i
CC1(C)CC[C@]2(C(=O)O)CC[C@]3(C)C(=CC[C@@H]4[C@@]5(C)CC[C@H](O[C@@H]6O[C@H](C(=O)O)[C@@H](O)[C@H](O[C@@H]7OC[C@H](O)[C@H](O)[C@H]7O)[C@H]6O)C(C)(C)[C@@H]5CC[C@]43C)[C@@H]2C1,i,?,-63,i
